Screens: PubChem, National Center for Advancing Translational Sciences (NCATS)
LMNA splice mod: LMNA splicing modulation; 0.01% of 200,000 active; HeLa LMNA splicing GFP/RFP minigene ratio, 48 h; Potency, µM (top dose mostly 46.1 µM), for inactives: top-dose ratio change, negative = inhibition, most hits filed as inhibitors; AID 1487; active = well fitted inhibition curve with a large enough effect in the signal ratio, with a control signal flat, not every such curve was filed as active; inconclusive = small, poorly fitted or top-dose-only effect, or effect the other way, or a change in a side signal; the % refers to the signal ratio; also: potency is read from the fitted curve at half-maximal effect; % is scaled to controls: 0 for no effect and ±100 for the full control effect
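S3 HeLa cells stably expressing lamin A-EGFP splicing minigene plus DsRed2, 600 cells/well, 48 h compound exposure at 37C. Laser-scanning cytometry; analysed as GFP (500-530 nm)/RFP (575-640 nm) total intensity ratio; 0.5% DMSO vehicle.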
Tau fibril ThT: blocks human tau fibril formation measured by thioflavin T. P10636. recombinant tau K18 P301L, heparin-induced fibrillization, ThT fluorescence. Potency, µM (titrated, usually from 57.4 µM), inactives show at the top dose activity, negative = inhibition, hits mostly inhibitors. 2.1% of 270,000 active; also: potency is read from the fitted curve at half-maximal effect; % is scaled to controls: 0 for no effect and ±100 for the full control effect; nearly all actives have a fitted effect of over 55% in size
Target sequence (P10636 561-689 P618L limits assumed): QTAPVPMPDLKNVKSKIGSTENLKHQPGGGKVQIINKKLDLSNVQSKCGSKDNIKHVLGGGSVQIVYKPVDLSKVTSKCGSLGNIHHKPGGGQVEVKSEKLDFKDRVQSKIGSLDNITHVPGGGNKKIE
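Heparin-induced (20 uM) aggregation of recombinant human K18 P301L tau, 15 uM unlabeled with 0.24 uM labeled, pH 7 acetate buffer, 6 hr at 37 C with compound. Fibrils quantified by 30 uM ThT fluorescence after 1 hr ambient incubation.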
Tau FP inhib: blocks human tau fibril formation measured by polarization | K18 P301L tau heparin fibrillization, Alexa594 FP, 6 h | Potency, µM (doses to about 57.7 µM), for inactives: at the top dose activity, negative = inhibition, usual class: inhibitors | 0.39% of 280,000 active; also: potency is read from the fitted curve at half-maximal effect; % is scaled to controls: 0 for no effect and ±100 for the full control effect; nearly all actives have a fitted effect of over 55% in size
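Quantitative HTS format: compounds meet 15 uM recombinant K18 P301L tau and Alexa 594-tau tracer in 100 mM sodium acetate pH 7; 20 uM heparin triggers fibrillization at 37 C over 6 hr; FP gives the signal.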
KDM4E inh: inhibitors of human JMJD2E histone demethylase. JMJD2E catalytic domain, FDH-coupled NADH fluorescence (FDH is formaldehyde dehydrogenase). Potency, µM (top dose mostly 57.1 µM), inactives show at the highest dose activity change, negative = inhibition, actives largely listed as inhibitors. 1.6% of 230,000 active. AID 2147; active = well fitted inhibition curve with a large enough effect, not every such curve was filed as active; inconclusive = small, poorly fitted or top-dose-only effect, or another doubt; inactive = no such curve, though single readings can be large or run the other way;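 also: potency is read from the fitted curve at half-maximal effect; 0% = wells with enzyme and -100% = buffer wells without enzyme; nearly all actives have a fitted effect of over 50% in size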
CBFb-RUNX1 inh: blocks binding between human CBF-beta and RUNX1; Potency, µM (series often up to 59.8 µM), for inactives: top-dose activity, negative = inhibition, hits mostly inhibitors; Q01196+Q13951; AlphaScreen CBFb-His/RUNX1-biotin binding, biochemical; 230,000 tested, under 10 active; also: % of control where 0% means no effect
Target sequence (Q01196 whole entry, looked up): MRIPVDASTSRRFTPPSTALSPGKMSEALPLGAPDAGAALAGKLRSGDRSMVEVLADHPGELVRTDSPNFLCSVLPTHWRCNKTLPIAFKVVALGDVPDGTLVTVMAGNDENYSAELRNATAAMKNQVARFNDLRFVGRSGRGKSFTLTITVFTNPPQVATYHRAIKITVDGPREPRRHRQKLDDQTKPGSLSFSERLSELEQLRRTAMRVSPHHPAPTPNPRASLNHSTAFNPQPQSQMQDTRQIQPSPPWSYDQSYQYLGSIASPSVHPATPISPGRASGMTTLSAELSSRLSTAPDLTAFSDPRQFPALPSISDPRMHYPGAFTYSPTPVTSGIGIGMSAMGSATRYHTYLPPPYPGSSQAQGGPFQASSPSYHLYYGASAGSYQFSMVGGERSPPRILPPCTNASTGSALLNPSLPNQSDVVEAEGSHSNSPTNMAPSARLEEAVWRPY
Target sequence (Q13951 whole entry, looked up): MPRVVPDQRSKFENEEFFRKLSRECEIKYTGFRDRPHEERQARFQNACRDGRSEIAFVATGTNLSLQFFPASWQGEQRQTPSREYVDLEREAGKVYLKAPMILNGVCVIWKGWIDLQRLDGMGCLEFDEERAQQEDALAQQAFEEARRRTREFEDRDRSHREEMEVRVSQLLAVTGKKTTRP
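Interaction loss through any mechanism counts as activity. Pre-formed complex of His-CBF-beta and biotin-RUNX1 (30 nM apiece) is incubated with compound 15 min, then with 50 ng nickel and 50 ng streptavidin beads for 90 min before AlphaScreen detection.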
Tau fluor counter: counter-screen for tau fibril formation inhibitors; 0.93% of 280,000 active; Potency, µM (series often up to 57.7 µM), inactives show at the top dose activity change, negative = decrease; AID 1463; tau K18 P301L (four-repeat tau fragment) Alexa594 fluorescence, heparin fibrillization; also: potency is read from the fitted curve at half-maximal effect; % is scaled to controls: 0 for no effect and ±100 for the full control effect; nearly all actives have a fitted effect of over 55% in size
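Human K18 P301L tau (15 uM unlabeled plus 0.24 uM Alexa 594-labeled, final) in 100 mM sodium acetate pH 7 was mixed with compound and 20 uM heparin and incubated 6 hr at 37 C.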
* = called active by the depositor; ? = inconclusive; nt = no result shown; [ ] = another dose, or the depositor's remark. The list is not random: actives were taken first. Their share in the collection is about 3.2%. Unless noted, calls follow the shape of the dose curve; as a rule, active = well fitted curve in the direction sought with a large enough effect; inconclusive = small, poorly fitted or top-dose-only effect, or another doubt; inactive = no such curve, though single readings can be large; an effect the other way counts as inactive or inconclusive.

SMILES	LMNA splice mod	Tau fibril ThT	Tau FP inhib	KDM4E inh	CBFb-RUNX1 inh	Tau fluor counter
Cc1ccc(NS(=O)(=O)c2ccc(OCC(=O)Nc3cccc([N+](=O)[O-])c3)c(C)c2)cc1	11.2%	-3.8%	-7.1%	-6.9%	-11.6%	14.1µM*[quencher]
Cc1cccc2c1[nH]c1nc(N/N=C\c3ccco3)nnc12	-8.7%	6.31µM*	-6.6%	3.5%	?	-27.6%
CN(C1=C(NC(=O)c2ccccc2)C(=O)c2ccccc2C1=O)C1CCS(=O)(=O)C1 (centres undefined)	?	14.1µM*	?	?	3.9%	-26.9%
CCCC(=O)C1=C(c2ccc(C)cc2)N(C(=O)CCC)n2cnnc2S1	?	15.8µM*	-14.2%	nt	nt	?
CCOC(=O)c1c(/N=C/c2ccccc2O)sc2c1CCC2	-3.3%	-17.9%	5.4%	-5.9%	-7.0%	-20.3%
N#CC1=C2SCN(c3ccccc3)CN2C(=O)CC1c1c(Cl)cccc1Cl (centres undefined)	4.8%	31.6µM*	25.1µM*	8.91µM*	-4.4%	-29.9%
CCOC(=O)c1[nH]c2ccc(OC)cc2c1NC(=O)/C=C/c1ccc2c(c1)OCO2	9.9%	-2.5%	-0.6%	-0.2%	-3.6%	-5.3%
CC(=O)Nc1ccc(S(=O)(=O)Oc2ccc(/C=C3\SC(N)=NC3=O)cc2)cc1	nt	-16.6%	25.1µM*	-11.8%	-2.7%	-13.4%
COc1ccc(C(=O)NCC(c2ccc(N(C)C)cc2)N2CCc3ccccc32)cc1 (centres undefined)	?	15.8µM*	?	nt	nt	?
CC1(C)N([O-])c2cc([N+](=O)[O-])ccc2[N+]1=O	nt	2µM*	8.91µM*	-26.7%	-21.1%	?
Cc1ccc(C)c(NC(=O)CN2C(=O)CCc3cc(S(=O)(=O)N4CCCCC4)ccc32)c1	?	4.0%	-2.7%	nt	nt	-4.5%
CNCCCCc1cnc(C)c2[nH]c3ccccc3c12	nt	-10.2%	-0.3%	?	10.0%	-10.7%
COc1ccc(O)c(/C=c2/sc3nc4cc(C)c(C)cc4n3c2=O)c1	0.5%	22.4µM*	?	-18.5%	-17.9%	?
CCc1cc(-c2nc(N)ncc2-c2ccc(Br)cc2)c(O)cc1OC	nt	?	-2.8%	-5.5%	4.0%	12.6µM*[quencher]
CCOC(=O)c1ccc(-n2c(O)c(/C=N/NC(=O)C3COc4ccccc4O3)c3ccccc3c2=O)cc1 (centres undefined)	?	?	11.5%	25.1µM*	?	?
CN(Cc1ccco1)c1ccnc(-c2ccoc2)n1	?	22.4µM*	?	25.1µM*	nt	?
CCOC(=O)c1c(C)c(C)n(Cc2cccc(OC)c2OC)c1C	?	25.1µM*	?	0.6%	-2.2%	-26.9%
Oc1[nH]c(=S)sc1C=C1N=c2ccccc2=N1	?	14.1µM*	-1.0%	-2.1%	-3.8%	-29.1%
COc1ccc(C(=O)NC(=S)Nc2cc3oc4ccccc4c3cc2OC)cc1	-8.0%	-14.7%	-0.9%	4.7%	-2.7%	-10.7%
CN1c2ccccc2C(C)(C)[C@]12C=Cc1cc(O)ccc1O2	?	22.4µM*	-0.7%	-11.0%	-25.5%	?
COc1ccc(/C=C/C(=O)Nc2ccc(N3CCOCC3)cc2)cc1	0.3%	3.98µM*	3.6%	?	11.2%	?
COc1ccc(C2Nc3cccc4cccc(c34)N2)cc1	?	15.8µM*	-14.8%	?	-2.7%	?
O=C(NCCc1cccs1)c1ccc(Cn2c(SCc3ccccc3)nc3cccnc32)cc1	-1.2%[46 µM]	?	5.2%	nt	nt	?
Cc1nn(C)c2c1c(-c1ccccc1)cc(=O)n2CC(=O)NC(C)(C)C	?	-14.0%	-0.9%	nt	nt	-12.1%
Cc1ccc(S(=O)(=O)N/N=C/c2ccc(O)c(O)c2)cc1[N+](=O)[O-]	-22.4%[46 µM]	?	-2.1%	28.2µM*	4.0%	-24.5%
SMILES	LMNA splice mod	Tau fibril ThT	Tau FP inhib	KDM4E inh	CBFb-RUNX1 inh	Tau fluor counter
COc1ccc(-c2coc3cc(O)ccc3c2=O)c(OC)c1O	-4.9%	-9.7%	1.7%	?	nt	-9.0%
CCOC(=O)c1cnc2ccc(Cl)cc2c1Nc1ccc(N2CCOCC2)cc1	nt	15.8µM*	-12.1%	nt	nt	?
Cc1cccc(-n2c(C)cc(C=C3C(=O)c4ccccc4C3=O)c2C)c1	-1.4%	?	-2.2%	-3.4%	?	-29.2%
COc1ccc(NC(=O)c2ccc(-c3ccccc3C(F)(F)F)o2)cc1	?	25.1µM*	-11.6%	-7.9%	-1.4%[2.36 µM]	25.1µM*[quencher]
CCCCCn1c(=O)[nH]c2cc(C(=O)N3CCN(c4ccc(OC)cc4)CC3)ccc2c1=O	nt	-12.9%	12.1%	nt	nt	-19.6%
Cc1c(Cl)cccc1-n1nc(C)c2c(C(=O)NCc3ccccc3)cc(C3CC3)nc21	-13.1%[46 µM]	1.4%	-2.1%	nt	nt	-3.0%
Cc1ccc2nc(CSc3nc(C)ccc3C#N)[nH]c2c1	-19.7%	11.2µM*	2.3%	?	3.0%	?
CCOC(=O)C1=C(c2ccccc2)N=c2s/c(=C\c3cccc(O)c3)c(=O)n2C1c1cccs1 (centres undefined)	?	?	12.6µM*	-27.2%	-20.6%	?
O=C(COC(=O)c1cc(-c2ccccc2)nc2ccccc12)Nc1ccc2c(c1)OCO2	-9.8%	-3.6%	?	62.5%	-2.1%	?
Cc1cccc(Oc2cc(NC(=O)Cn3cnc([N+](=O)[O-])n3)cc([N+](=O)[O-])c2)c1	?	-0.3%	3.7%	1.2%	4.1%	?
COc1ccc(-c2ccc(C(=S)N3CCN(C(C)=O)CC3)o2)cc1	11.6%	28.2µM*	?	?	-3.3%	-27.8%
CCOc1cc(/C=N/Nc2nc(-c3cccs3)c(NC(C)=O)s2)ccc1O	nt	25.1µM*	-12.0%	-22.7%	-4.0%	?
COc1cc(OC)c2c(C)c(CC(=O)N3CCCCC3)c(=O)oc2c1	nt	-8.3%	-9.4%	nt	nt	-11.9%
Nc1ncc([N+](=O)[O-])c(Oc2ccccc2F)n1	nt	?	5.0%	0.7%	6.6%	-26.4%
Cc1ccc(CN2CCCn3nc(C(=O)NCC(C)c4ccccc4)cc3C2=O)cc1 (centres undefined)	10.2%[46 µM]	2.6%	-5.2%	nt	nt	4.5%
O=C(N/N=C/c1ccccc1)c1ccc(N2CCOCC2)c([N+](=O)[O-])c1	?	3.4%	-3.9%	4.1%	1.3%	-2.2%
